Data as given in PubChem BioAssay AID1159580 (chemical genetic matrix, 2015).
In all, about 5,500 compounds went through this assay and about 2,000 (36%) were called active. About 18% were inconclusive and are not listed. Rule as the data show it: active = normalized growth mostly below about 0.91 (no sharp cut-off); inconclusive = no clear call, values can overlap the other calls; inactive = mostly above about 0.92. This is one part of the list.

Assay: chemical genetic growth profiling, strain panel (AID 1159580);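 also: tested at 20 µM; growth read once vehicle control cultures reached saturation at 30 °C; 1 = growth at the plate median or of vehicle wells; lower values mean less growth of the strain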
Settings: S. cerevisiae deletion strains, growth OD

Measured: normalized growth

O=S1OCC2C(CO1)C1(Cl)C(Cl)=C(Cl)C2(Cl)C1(Cl)Cl (centres undefined)
inactive: locus YAL013W, strain DEP1, hits give low values 0.973 | locus YAL021C, strain ccr4, hits give low values 0.982 | locus YAL026C, strain drs2, hits give low values 0.98 | locus YAL030W, strain snc1, hits give low values 0.993 | locus YBL061C, strain skt5, hits give low values 1 | locus YBR009C, strain hhf1, hits give low values 0.989 | locus YBR021W, strain FUR4, hits give low values 0.993 | locus YBR023C, strain chs3, hits give low values 0.987 | locus YBR171W, strain sec66, hits give low values 0.974 | locus YBR229C, strain ROT2, hits give low values 0.998 | locus YBR231C, strain swc5, hits give low values 0.992 | locus YBR279W, strain paf1, hits give low values 1 | locus YCL011C, strain gbp2, hits give low values 0.98 | locus YCL016C, strain dcc1, hits give low values 0.999 | locus YCL029C, strain bik1, hits give low values 0.972 | locus YCL061C, strain MRC1, hits give low values 0.983 | locus YCL069W, strain vba3, hits give low values 0.99 | locus YCR088W, strain abp1, hits give low values 0.98 | locus YDL005C, strain med2, hits give low values 1 | locus YDL035C, strain GPR1, hits give low values 0.983 | locus YDL040C, strain nat1, hits give low values 0.994 | locus YDL074C, strain BRE1, hits give low values 0.999 | locus YDL101C, strain DUN1, hits give low values 0.972 | locus YDL134C, strain PPH21, hits give low values 0.997 | locus YDL185W, strain tfp1, hits give low values 0.948 | locus YDL192W, strain arf1, hits give low values 0.98 | locus YDR001C, strain nth1, hits give low values 0.974 | locus YDR069C, strain doa4, hits give low values 0.973 | locus YDR101C, strain arx1, hits give low values 0.992 | locus YDR150W, strain NUM1, hits give low values 0.991 | locus YDR159W, strain sac3, hits give low values 0.893 | locus YDR162C, strain NBP2, hits give low values 0.946 | locus YDR195W, strain ref2 1.04 | locus YDR297W, strain sur2, hits give low values 0.983 | locus YDR318W, strain mcm21, hits give low values 0.973 | locus YDR334W, strain swr1, hits give low values 0.99 | locus YDR335W, strain msn5, hits give low values 0.995 | locus YDR388W, hits give low values 0.981 | locus YDR392W, strain spt3, hits give low values 0.823 | locus YDR502C, strain sam2, hits give low values 0.96 | locus YEL003W, strain gim4, hits give low values 0.931 | locus YEL037C, strain rad23, hits give low values 1 | locus YEL061C, strain CIN8 (second series), hits give low values 0.983 | locus YEL061C, strain CIN8, hits give low values 0.992 | locus YER015W, strain faa2, hits give low values 0.993 | locus YER016W, strain bim1, hits give low values 0.991 | locus YER110C, hits give low values 0.986 | locus YER111C, strain swi4, hits give low values 0.997 | locus YER155C, strain BEM2 (second series), hits give low values 0.988 | locus YER155C, strain BEM2, hits give low values 0.973 | locus YER167W, strain BCK2, hits give low values 0.966 | locus YFR010W, strain ubp6, hits give low values 0.984 | locus YGL078C, strain dbp3, hits give low values 0.968 | locus YGL086W, strain mad1, hits give low values 0.975 | locus YGL167C, strain pmr1, hits give low values 0.989 | locus YGL173C, strain kem1, hits give low values 0.992 | locus YGL227W, strain vid30, hits give low values 0.987 | locus YGL240W, strain doc1, hits give low values 0.988 | locus YGL248W, strain PDE1, hits give low values 1.01 | locus YGL253W, strain hxk2, hits give low values 0.987 | locus YGR078C, strain PAC10, hits give low values 0.97 | locus YGR135W, strain pre9, hits give low values 0.978 | locus YGR229C, strain SMI1, hits give low values 0.992 | locus YGR252W, strain gcn5, hits give low values 0.984 | locus YHR013C, strain ard1, hits give low values 0.862 | locus YHR027C, strain rpn1, hits give low values 0.996 | locus YHR030C, strain SLT2, hits give low values 0.979 | locus YHR079C, strain IRE1 (second series), hits give low values 0.977 | locus YHR094C, strain hxt1, hits give low values 0.971 | locus YHR129C, strain ARP1, hits give low values 1.01 | locus YHR142W, strain chs7, hits give low values 0.971 | locus YHR200W, strain rpn10, hits give low values 0.972 | locus YIL066C, strain RNR3, hits give low values 0.966 | locus YIL073C, strain SPO22, hits give low values 0.887 | locus YIL125W, strain kgd1, hits give low values 0.982 | locus YIR030C, strain dcg1, hits give low values 0.98 | locus YJL092W, strain hpr5, hits give low values 0.987 | locus YJL095W, strain BCK1 (second series), hits give low values 1.01 | locus YJL095W, strain BCK1, hits give low values 0.999 | locus YJL115W, strain asf1, hits give low values 0.977 | locus YJL129C, strain trk1, hits give low values 0.888 | locus YJL134W, strain LCB3, hits give low values 0.966 | locus YJL154C, strain vps35, hits give low values 0.983 | locus YJL164C, strain tpk1, hits give low values 0.942 | locus YJL168C, strain set2, hits give low values 0.974 | locus YJL187C, strain SWE1 (second series), hits give low values 0.979 | locus YJL187C, strain SWE1, hits give low values 0.995
active: locus YDR137W, strain rgp1, hits give low values 1.17 [resistant] | locus YJL166W, strain qcr8, hits give low values 0.875
